HCMV antiviral: human cytomegalovirus inhibition; AID 1259415; activity change, negative = inhibition, % at 57.5 µM; HFF cells, HCMV-luciferase reporter, 72 h; active compounds read low; 410,000 tested, 4.5% active; in the data active means activity change below about -60%; inconclusive means no clear call, values can overlap the other calls; inactive means above about -39%
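Inhibition of viral replication was scored as loss of reporter luminescence in HFFs infected with HCMV-luciferase (MOI 1 PFU/cell) for 72 h; compounds tested at 2 doses, normalized to buffer and Salinomycin controls.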
AmpC inh detg: AmpC beta-lactamase inhibition with detergent present; AID 485294; P00811; 370,000 tested, 0.041% active; AmpC hydrolysis of nitrocefin, absorbance 480 nm, 0.01% Triton; Potency, µM (titrated, usually from 114 µM), for the others: at the highest dose activity change, negative = inhibition, usual class: inhibitors;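 further: potency means the concentration at half of the fitted maximal effect; 0% = no-compound wells and -100% = no-enzyme wells; nearly all actives have a fitted effect of over 25% in size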
Target sequence (P00811 whole entry, looked up): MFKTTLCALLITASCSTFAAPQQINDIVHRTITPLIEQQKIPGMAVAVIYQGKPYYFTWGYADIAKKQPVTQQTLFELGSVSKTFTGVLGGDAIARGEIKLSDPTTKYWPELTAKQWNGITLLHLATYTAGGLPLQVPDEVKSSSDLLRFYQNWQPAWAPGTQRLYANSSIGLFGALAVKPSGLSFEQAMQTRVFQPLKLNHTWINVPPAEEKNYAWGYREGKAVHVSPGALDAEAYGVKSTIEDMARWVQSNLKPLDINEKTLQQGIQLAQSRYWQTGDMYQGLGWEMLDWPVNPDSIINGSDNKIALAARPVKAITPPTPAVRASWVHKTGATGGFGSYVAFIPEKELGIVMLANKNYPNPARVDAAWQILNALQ
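AmpC (5.3 nM in the dispensed reagent) in 20 mM phosphate pH 7.0 with 0.01% (detergent screen) or 0.0001% Triton X-100 was preincubated with compounds for 15 min at room temperature. Nitrocefin was then added from an 800 uM solution, and hydrolysis was followed at 480 nm.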
AmpC no deterg: inhibitors of E. coli AmpC beta-lactamase without detergent | Potency, µM (titrated, usually from 57.1 µM), for the others: at the highest dose activity change, negative = inhibition, hits mostly inhibitors | P00811 | AmpC nitrocefin hydrolysis, absorbance 480 nm, 0.0001% Triton | 330,000 tested, 0.52% active | AID 485341;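 further: potency means the concentration at half of the fitted maximal effect; plate controls were no compound for no effect and no enzyme for full effect; nearly all actives have a fitted effect of over 20% in size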
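20 mM phosphate pH 7.0 + 0.01% (detergent screen) or 0.0001% Triton X-100; 5.3 nM AmpC reagent; cpd preinc 15 min RT; nitrocefin (800 uM stock) to start; A480 q20 s × 4 min; Activity was normalised to no-enzyme and no-compound control wells.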
FMDV inh: antivirals against foot and mouth disease virus; FMDV antiviral cell-based qHTS; Potency, µM (titrated, usually from 57.9 µM), inactives show top-dose activity change, negative = inhibition, actives largely listed as inhibitors; 410,000 tested, 1.2% active; AID 1159524; calls by dose curve; tested in HEK293T cells; further: read-out not given here; potency means the concentration at half of the fitted maximal effect; nearly all actives have a fitted effect of over 45% in size
HCV inh: inhibitors of hepatitis C virus infection; Huh7.5.1 HCVcc-Cre infection, luciferase reporter, 44 h; Potency, µM (highest dose often 41.8 µM), inactives show at the top dose activity change, negative = inhibition, hits mostly inhibitors; 340,000 tested, 3.4% active; further: potency means the concentration at half of the fitted maximal effect
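Reporter virus HCVcc-Cre (~0.5 moi) infects cells exposed to compound; seeding density 1,000 cells/well with 4 h settling beforehand. Luminescence, 15 sec read, taken 44 h post-infection following a 15 min RT substrate incubation.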
Active calls of the source: *; ! = a repeat was not active. Only some compounds are listed: those with a hit (about 7.3% of all), similar ones and a draw of the others. Unless noted, the call rests on the fitted dose curve; in most records, active means well fitted curve in the direction sought with a large enough effect; inconclusive means small, poorly fitted or top-dose-only effect, or another doubt; inactive means no such curve, though single readings can be large; an effect the other way counts as inactive or inconclusive. Unless noted, on the % scale 0 is the no-effect control and ±100 the full control effect.

What do the screens show for `O=C(NCC(F)(F)F)c1ccc2sc([C@H]3C[C@H](O)[C@@H](CO)O3)nc2c1`?
HCMV antiviral: 2; FMDV inh: 19%

Results for CCN1CCN(C(=O)CS(=O)(=O)Cc2nc(-c3ccc(C)cc3)oc2C)CC1 ?
HCMV antiviral: -6; AmpC inh detg: -16%; AmpC no deterg: 10µM*; FMDV inh: -23%; HCV inh: inconclusive

What do the screens show for `COc1cc2c(C#N)c(N3CCN(C)CC3)nc(N)c2c(N)n1`?
HCMV antiviral: 14; AmpC inh detg: 0%; AmpC no deterg: -23%; HCV inh: inconclusive

What do the screens show for `Cc1ccc(C(=O)NC(=S)N2CCCCCC2)cc1`?
HCMV antiviral: -36; AmpC inh detg: -1%; AmpC no deterg: -15%; FMDV inh: 19%; HCV inh: -1%

Results for O=C(COc1ccccc1Cl)Nc1nc2c(s1)CCCC2 ?
HCMV antiviral: -25; AmpC inh detg: 7%; FMDV inh: 39%

What do the screens show for `CCCOc1ccc(N2CC(C(=O)Nc3ccccc3C(=O)NC)CC2=O)cc1` (stereo not drawn)?
HCMV antiviral: -6; AmpC inh detg: 0%; AmpC no deterg: -12%; FMDV inh: -2%; HCV inh: -7%

How did c1coc(CNc2nc(N3CCCCC3)nc3ccccc23)c1 do in these assays?
HCMV antiviral: inconclusive; AmpC inh detg: 0%; AmpC no deterg: -7%; FMDV inh: -6%; HCV inh: inconclusive

What do the screens show for `Cc1ccnc(N/C=C(/NC(=O)c2ccccc2)C(=O)N/N=C\c2ccc(F)cc2)n1`?
HCMV antiviral: 0; AmpC inh detg: inconclusive; FMDV inh: -20%; HCV inh: 1%

What do the screens show for `O=C(CSc1nccn1C1CCCC1)Nc1ccccc1`?
HCMV antiviral: -24; AmpC inh detg: 8%; FMDV inh: 27%

Results for CCCC(=O)NC1=C(Cl)C(=O)c2ccccc2C1=O ?
HCMV antiviral: inconclusive; FMDV inh: inconclusive; HCV inh: 3.2µM*

What do the screens show for `CCCCC(=O)Nc1ccc(C(=O)OC2CCCCC2)cc1`?
HCMV antiviral: -96*; AmpC inh detg: inconclusive; AmpC no deterg: -17%; FMDV inh: -16%; HCV inh: inconclusive

What do the screens show for `COc1ccc(C(=O)Nc2ccc(OCC(F)(F)C(F)F)c(C(F)(F)F)c2)cc1OC`?
HCMV antiviral: -99*; AmpC inh detg: -6%; AmpC no deterg: 54%; FMDV inh: inconclusive; HCV inh: 11µM*

Results for CN1CCN(C(c2ccc(Cl)cc2)c2cc(Cl)c3cccnc3c2O)CC1 (stereo not drawn) ?
HCMV antiviral: 264; AmpC inh detg: -6%; AmpC no deterg: -2%; FMDV inh: -3%; HCV inh: inconclusive

What do the screens show for `CCc1ccc(NC(=O)C(CC)n2c(=O)c(C(F)(F)F)nc3ccccc32)cc1` (stereo not drawn)?
HCMV antiviral: 0; AmpC inh detg: 1%; FMDV inh: -22%

What do the screens show for `COc1ccccc1NC(=O)c1nc(S(=O)(=O)Cc2ccccc2)ncc1Cl`?
HCMV antiviral: -113*; AmpC inh detg: -9%; AmpC no deterg: -29%; FMDV inh: 28µM*; HCV inh: inconclusive

What do the screens show for `COc1ccc(NC(=O)CC2SC(=O)NC2=O)cc1` (stereo not drawn)?
HCMV antiviral: -67*; AmpC inh detg: 3%; AmpC no deterg: -35%; FMDV inh: -9%; HCV inh: 3%

How did Cc1ccc(-c2c[n+](CC(=O)c3ccc(Br)cc3)c3n2CCCCC3)cc1 do in these assays?
HCMV antiviral: -88*; AmpC inh detg: 4%; AmpC no deterg: 49%; FMDV inh: inconclusive; HCV inh: -8%

What do the screens show for `CCS(=O)(=O)N1CC2(CN(C(=O)Cc3ccccn3)[C@@H](CO)c3[nH]c4cc(OC)ccc4c32)C1`?
HCMV antiviral: 2

What do the screens show for `CCCN1C(=O)S/C(=C/c2ccc(N3CCOCC3)o2)C1=O`?
HCMV antiviral: -79*; AmpC inh detg: -12%; AmpC no deterg: 44%; FMDV inh: 30%; HCV inh: inconclusive

How did O=C(NCC1Cc2cccc(-c3cncnc3)c2O1)C1CC1 (stereo not drawn) do in these assays?
FMDV inh: -14%

Results for COc1ccc(NS(=O)(=O)c2cc(NC(=O)c3cnc(C)cn3)ccc2N2CCCC2)cc1 ?
HCMV antiviral: -65*; AmpC inh detg: -2%; AmpC no deterg: 77%; FMDV inh: 65%; HCV inh: inconclusive

What do the screens show for `COC(=O)Nc1ccc(S(=O)(=O)N2CCCCC2)cc1`?
HCMV antiviral: -10; AmpC inh detg: -12%; AmpC no deterg: -24%; FMDV inh: -20%; HCV inh: 14%

How did COc1ccccc1Cn1c(=O)c2ccccc2n2c(Sc3ncnc4sccc34)nnc12 do in these assays?
HCMV antiviral: inconclusive; AmpC inh detg: inconclusive; AmpC no deterg: -20%; FMDV inh: inconclusive; HCV inh: 10µM*

What do the screens show for `COc1ccc(CNC(=O)c2sccc2-c2ccccc2)cc1OC`?
HCMV antiviral: -71*; AmpC inh detg: 3%; AmpC no deterg: -15%; FMDV inh: inconclusive; HCV inh: -30%

How did CCOC(=O)c1ccccc1NC(=O)COC(=O)C(CC)Oc1ccccc1 (stereo not drawn) do in these assays?
HCMV antiviral: inconclusive; FMDV inh: -15%

How did c1ccc(-c2ccccc2OCCCN2CCCCCC2)cc1 do in these assays?
HCMV antiviral: -72*; AmpC inh detg: inconclusive; AmpC no deterg: 53%; FMDV inh: -15%; HCV inh: inconclusive

Results for COc1cccc(C(Nc2ccccn2)c2oc(CO)cc(=O)c2O)c1 (stereo not drawn) ?
HCMV antiviral: 5; AmpC inh detg: -13%; AmpC no deterg: -25%; FMDV inh: -16%; HCV inh: 21%

Results for CCc1ccc(-c2csc(NC(=O)C3CC(=O)N(c4ccc5c(c4)OCCO5)C3)n2)cc1 (stereo not drawn) ?
HCMV antiviral: -84*; AmpC inh detg: -7%; AmpC no deterg: inconclusive; FMDV inh: inconclusive; HCV inh: 11µM*

Results for COc1ccc(NS(=O)(=O)c2cc(NC(=O)C3CC3)ccc2N2CCCCC2)cc1 ?
HCMV antiviral: -101*; AmpC inh detg: -13%; AmpC no deterg: -36%; FMDV inh: 42%; HCV inh: 11µM*

Results for CCN(CC)S(=O)(=O)c1ccc2oc(C(=O)NCC3COc4ccccc4O3)c(C)c2c1 (stereo not drawn) ?
HCMV antiviral: -36; AmpC inh detg: -4%; AmpC no deterg: -18%; FMDV inh: inconclusive; HCV inh: 10µM*

How did O=C(COc1ccccc1)N1CCN(c2nnc(-c3ccccc3)c3ccccc23)CC1 do in these assays?
HCMV antiviral: inconclusive; AmpC inh detg: -13%; AmpC no deterg: 38%; FMDV inh: inconclusive; HCV inh: inconclusive

Screening data (PubChem BioAssay)
